Several values for one entry are separate records, joined by “and”; a condition that tells them apart may be missing. Equal values may be shown once. Results filed as inconclusive are left out. A call without a number means that no potency is given here. Values without a mark were called inactive. Activity calls are given as the source filed them. Calls come from the whole dose curve; as a rule, active = well fitted curve in the direction sought with a large enough effect; inconclusive = small, poorly fitted or top-dose-only effect, or another doubt; inactive = no such curve, though single readings can be large; an effect the other way counts as inactive or inconclusive.
Key:
[1] = target: Cytochrome P450 3A7 (Homo sapiens) (UniProt P24462); test: Cytochrome P450 family 3 subfamily A member 7 (CYP3A7) small molecule antagonists: luciferase biochemical qHTS assay (AID 1963596); note: nearly all actives have a fitted effect of over 40% in size
In short: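 P450-Glo luminescent assay: CYP3A7 enzyme converts a proluciferin substrate to luciferin, detected by luciferase reagent; light proportional to activity. Compounds in DMSO preincubated 10 min with enzyme-substrate mix at room temperature, then NADPH regeneration added for 1 h.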

[2] = Viability qHTS for spleen associated tyrosine kinase inhibitor (SYKi) naive MV4-11 cells (AID 1963823); note: nearly all actives have a fitted effect of over 40% in size; note: potency is the fitted concentration of half-maximal effect
In short: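 Compounds were dispensed acoustically onto plates, MV4-11 cells (SYKi-naive) added at 500 per well, and plates incubated 72 hr at 37 C. CellTiter-Glo was added and luminescence measured after 10 min.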

[3] = Viability qHTS for spleen associated tyrosine kinase inhibitor (SYKi) drug resistant MV4-11 cells (AID 1963824); note: nearly all actives have a fitted effect of over 35% in size; note: potency is the fitted concentration of half-maximal effect
In short: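 SYK inhibitor-resistant MV4-11 AML cells, 500 per well, added to predispensed compounds and incubated 72 hr at 37 C, 5% CO2. Viability measured by CellTiter-Glo luminescence after 10 min at room temperature.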

[4] = Cellular viability qHTS for adrenocortical cancer (ACC) cell line NCI-H295R (AID 1963990); note: nearly all actives have a fitted effect of over 60% in size; note: potency is the fitted concentration of half-maximal effect
In short: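 IC50 and maximal efficacy derive from four-parameter logistic modelling of titration curves, with reads scaled between DMSO-only wells (0%) and doxorubicin hydrochloride (100% inhibition). Compounds spanned up to 46 uM over 48 h.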

[5] = Cellular viability qHTS for adrenocortical cancer (ACC) cell line SW-13 (AID 1963989); conditions: SW-13 ACC cells viability, CellTiter-Glo, 48 h; activity (max response): active compounds read low;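 note: cells grown in serum-free medium with ITS supplement; nearly all actives have a fitted effect of over 65% in size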
In short: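 Luminescent ATP read-out (CellTiter-Glo, 20 min at room temperature) measured metabolically competent SW-13 cells after 48 h compound treatment. Final concentrations spanned up to 46 uM; bortezomib served as positive control.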

Cytochrome P450 3A7 (Homo sapiens), sequence (P24462 whole entry, looked up): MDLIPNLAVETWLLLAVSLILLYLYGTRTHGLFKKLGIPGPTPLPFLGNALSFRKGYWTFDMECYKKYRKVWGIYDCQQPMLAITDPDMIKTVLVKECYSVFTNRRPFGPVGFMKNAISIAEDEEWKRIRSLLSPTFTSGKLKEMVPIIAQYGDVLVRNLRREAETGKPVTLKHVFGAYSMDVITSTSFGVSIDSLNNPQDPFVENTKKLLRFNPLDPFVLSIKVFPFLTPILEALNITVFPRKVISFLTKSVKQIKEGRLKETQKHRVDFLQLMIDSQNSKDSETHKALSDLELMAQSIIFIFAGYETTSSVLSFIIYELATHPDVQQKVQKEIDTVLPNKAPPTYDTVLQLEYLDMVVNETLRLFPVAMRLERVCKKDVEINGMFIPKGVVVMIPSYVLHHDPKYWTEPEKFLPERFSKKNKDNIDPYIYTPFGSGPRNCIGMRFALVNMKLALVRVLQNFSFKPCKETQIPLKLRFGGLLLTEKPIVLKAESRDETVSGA

## COc1ccccc1O
[1]
  Potency: inactive
[2]
  Potency: inactive
[3]
  Potency: inactive
[4]
  Potency: 28.2 µM (active)

## Cc1cc2c(cc1S(N)(=O)=O)S(=O)(=O)CCC2
[1]
  Potency: inactive
[2]
  Potency: inactive
[3]
  Potency: inactive
[4]
  Potency: inactive

## CC1(C)Oc2ccc(C#N)cc2[C@@H](N2CCCC2=O)[C@@H]1O
[1]
  Potency: inactive
[2]
  Potency: inactive
[3]
  Potency: inactive
[4]
  Potency: inactive

## O=C1C(=O)c2ccccc2C(O)=C1C1CCC(c2ccc(Cl)cc2)CC1 (configuration not stated)
[1]
  Potency: inactive
[2]
  Potency: inactive
[3]
  Potency: inactive
[4]
  Potency: inactive

## Nc1nnnn1-c1ccccc1
[1]
  Potency: inactive
[2]
  Potency: inactive
[3]
  Potency: inactive
[4]
  Potency: inactive

## C[N+]1(C)CCCC(OC(=O)C(O)(c2ccccc2)c2ccccc2)C1 (configuration not stated)
[1]
  Potency: inactive
[2]
  Potency: inactive
[3]
  Potency: inactive
[4]
  Potency: inactive

## CN1CCN(c2cc3c(nn2)Oc2ccccc2N3C)CC1
[1]
  Potency: inactive
[2]
  Potency: inactive
[3]
  Potency: inactive
[4]
  Potency: inactive

## CC(=O)c1ccc(S(=O)(=O)NC(=O)NC2CCCCC2)cc1
[1]
  Potency: inactive
[2]
  Potency: inactive
[3]
  Potency: inactive
[4]
  Potency: inactive

## COC(=O)/C=C\C(=O)OC
[1]
  Potency: inactive
[2]
  Potency: inactive
[3]
  Potency: inactive
[4]
  Potency: inactive

## CCN[C@@H]1C[C@H](N)[C@@H](OC2OC(CN)=CCC2N)[C@H](O)[C@H]1O[C@H]1OC[C@](C)(O)[C@H](NC)[C@H]1O (some centres not stated)
[1]
  activity change, negative = inhibition: 12% [at 0.91 µM]
[2]
  viability (% of control): 111% [at 0.588 µM]
[3]
  viability, % of control: 115% [at 0.588 µM]
[4]
  activity change, negative = viability loss: -3.31% [at 0.587 µM]

## CC1(C)OC[C@@H]2O[C@@]3(C(=O)O)OC(C)(C)O[C@H]3[C@@H]2O1
[1]
  Potency: inactive
[2]
  Potency: inactive
[3]
  Potency: inactive
[4]
  Potency: inactive

## C=CCOc1ccccc1OCC(O)CNC(C)C (configuration not stated)
[1]
  Potency: inactive
[2]
  Potency: inactive
[3]
  Potency: inactive
[4]
  Potency: inactive

## O=c1[nH]c(=O)n([C@H]2C[C@H](O)[C@@H](CO)O2)cc1C(F)(F)F
[1]
  Potency: inactive
[2]
  Potency: 2.11 µM (active) and 1.66 µM (active)
[3]
  Potency: 2.11 µM (active) and 2.35 µM (active)
[4]
  Potency: inactive

## O=C(O)CC(O)C(=O)O (configuration not stated)
[1]
  Potency: inactive
[2]
  Potency: inactive
[3]
  Potency: inactive
[4]
  Potency: inactive

## Cc1nc(NC(=O)N2CCC[C@H]2C(N)=O)sc1-c1ccnc(C(C)(C)C(F)(F)F)c1
[1]
  Potency: inactive
[2]
  Potency: 13 µM (active)
[3]
  Potency: 11.6 µM (active) and 16.6 µM (active)
[4]
  Potency: 11.2 µM (active)

## CC(C)NNC(=O)c1ccncc1
[1]
  Potency: inactive
[2]
  Potency: inactive
[3]
  Potency: inactive
[4]
  Potency: inactive

## CCOC(=O)n1ccn(C)c1=S
[1]
  Potency: inactive
[2]
  Potency: inactive
[3]
  Potency: inactive
[4]
  Potency: inactive

## NC(=O)NS(=O)(=O)c1ccc(Cl)cc1
[1]
  Potency: inactive
[2]
  Potency: inactive
[3]
  Potency: inactive
[4]
  Potency: inactive

## C[N+](C)(C)CCOC(N)=O
[1]
  Potency: inactive
[2]
  Potency: inactive
[3]
  Potency: inactive
[4]
  Potency: inactive

## CCCCCCCCCCCCCCCCN
[1]
  Potency: inactive
[2]
  Potency: inactive
[3]
  Potency: inactive
[4]
  Potency: inactive

## CC(=O)Nc1ccc(C(=O)O)cc1
[1]
  Potency: inactive
[2]
  Potency: inactive
[3]
  Potency: inactive
[4]
  Potency: inactive

## O=c1ccn([C@@H]2O[C@H](CO)[C@@H](O)[C@H]2O)c(=O)[nH]1
[1]
  Potency: inactive
[2]
  Potency: inactive
[3]
  Potency: inactive
[4]
  Potency: inactive

## CN1CCN(C(c2ccccc2)c2ccccc2)CC1
[1]
  Potency: inactive
[2]
  Potency: inactive
[3]
  Potency: inactive
[4]
  Potency: inactive

## CC(=O)Nc1cccc(O)c1
[1]
  Potency: inactive
[2]
  Potency: inactive
[3]
  Potency: inactive
[5]
  activity (max response): -1.77%
[4]
  Potency: inactive

## Cc1ccc(-c2ccccc2C#N)cc1
[1]
  Potency: inactive
[2]
  Potency: inactive
[3]
  Potency: inactive
[4]
  Potency: inactive

## CCCCOC(=O)CCCCCCCCC(=O)OCCCC
[1]
  Potency: inactive
[2]
  Potency: inactive
[3]
  Potency: inactive
[5]
  activity (max response): 11.1%
[4]
  Potency: inactive

## CCN(CC)CCNC(=O)c1ccc(N)cc1
[1]
  Potency: inactive
[2]
  Potency: inactive
[3]
  Potency: inactive
[4]
  Potency: inactive

## CCN(CC)C(=O)Nc1ccc(OCC(O)CNC(C)(C)C)c(C(C)=O)c1 (configuration not stated)
[1]
  Potency: inactive
[2]
  Potency: inactive
[3]
  Potency: inactive
[4]
  Potency: inactive

## Nc1cc(=O)[nH]c(N)n1
[1]
  Potency: inactive
[2]
  Potency: inactive
[3]
  Potency: inactive
[4]
  Potency: inactive

## CC(=O)CCCCn1c(=O)c2c(ncn2C)n(C)c1=O
[1]
  Potency: inactive
[2]
  Potency: inactive
[3]
  Potency: inactive
[4]
  Potency: inactive

## NC(=O)NS(=O)(=O)c1ccc(N)cc1
[1]
  Potency: inactive
[2]
  Potency: inactive
[3]
  Potency: inactive
[4]
  Potency: inactive

## CC(C)NC[C@@H](O)COc1ccc(CC(N)=O)cc1
[1]
  Potency: inactive
[2]
  Potency: inactive
[3]
  Potency: inactive
[4]
  Potency: inactive

## Cc1cc(C(C)(C)C)c(O)c(C(C)(C)C)c1
[1]
  Potency: inactive
[2]
  Potency: inactive
[3]
  Potency: inactive
[4]
  Potency: 25.9 µM (active)

## C=C(CC)C(=O)c1ccc(OCC(=O)O)c(Cl)c1Cl
[1]
  Potency: inactive
[2]
  Potency: 13.3 µM (active)
[3]
  Potency: 15 µM (active)
[4]
  Potency: 9.2 µM (active)

## CN(C)[C@@H]1C(=O)C(C(N)=O)=C(O)[C@@]2(O)C(=O)C3=C(O)c4c(O)cccc4C[C@H]3C[C@@H]12
[1]
  Potency: inactive
[2]
  Potency: inactive
[3]
  Potency: inactive
[4]
  Potency: inactive
